Active and inactive are the calls of the source. Rule for the calls: active = hit-call score of the fitted dose curve at least 0.9, where 1 is the maximum; inactive = score below 0.9.
What follows are molecules tested on ABC Transporter (ABCB1), ABCB1 (gene 5243) (assay: LTEA_HepaRG_ABCB1: Life Technologies and Expression Analysis (LTEA) Assay for ABC Transporter (ABCB1) using HepaRG (AID 2283460)). Settings: mRNA level, 48 h; actives raise or lower the signal.
Method: LTEA_HepaRG is a cell based, multiplexed-readout assay that uses HepaRG, a human liver cell line, with measurements taken at 48 hours after chemical dosing on a 96-well plate.LTEA_HepaRG_ABCB1 is one of 102 assay component(s) measured in the LTEA HepaRG cell culture assay. It is a marker of Steatosis/NR mediated transport.Data from the assay component LTEA_HepaRG_ABCB1 was analyzed into 1 endpoint. This assay endpoint, LTEA_HepaRG_ABCB1, was analyzed with bidirectional fitting relative to DMSO as the negative control and baseline of activity. Using a type of inducible reporter, measures of mRNA induction for gain or loss-of-signal activity can be used to understand regulation of transcription factor activity. To generalize the intended target to other relatable targets, this assay endpoint is annotated to the transporter intended target family, where the subfamily is ABC transporter.
A total of 1060 chemcials from the ToxCast library were tested in eight-point concentration-response experiments. Cell culture and cytotoxicity assays were conducted at Thermo Fisher Scientific's Custom Services facility (Madison, WI). A single lot of human HepaRG cells (Thermo Fisher Scientific, Frederick, MD) was used for the cell culture experiments. 96-well format collagen type I coated plates of human HepaRG cells were prepared using established methods. Briefly, cryopreserved HepaRG cells were thawed, plated at a density of approximately 100,000 cells/well in HepaRG Thaw, Plate, and General Purpose media (HPRG770, Thermo Fisher Scientific), and incubated for 48 hours. 0.5% DMSO was selected as vehicle control to balance the requisite need of DMSO in HepaRG cultures to maintain differentiation (for example, baseline metabolism, proportions of hepatocytes vs. cholangiocytes), while enabling further hepatic receptor pathway activation (for example, PXR and CAR) in response to chemical exposure. 48 hours after plating, the culture medium was replaced with HepaRG Serum-Free Incudtion Media. Cells were exposed to each test chemical in duplicate and maintained in CO2 incubators for another 48 hours. Chemical plates were thawed to room temperature and 200x concentrations of treatment groups were prepared. 8-point conentration-reponse curves were made with the highest exposure at 100 uM, followed by half-log dilutions, all in 0.5% DMSO. Each test plate contained variouse controls, induction positive controls (1mM phenobarbital), cytotoxicity positive controls ([…] aflatoxin B1), vehicle controls (0.5% DMSO), and total lysis controls (0.5% DMSO). Cell morphology images were taken using an Essen IncuCyte FLR automated microscope, with six 96-well plates imaged in about 24 minutes. Images were captured and exported and JPEG files. Spent culture media was transfered to black-well plates for the LDH assay, and remaining media was sorted at -80 C for later use. Cells were treated with RLT buffer and frozen until shipped for gene expression analysis. Total RNA was isolated from the cell suspension in 75 uL of Buffer RLT (Qiagen, Germantown, MD 20874) by Quintiles/Expression Analysis (Durham, NC) using a custom isolation procedure. Total RNA from each plate well was transferred to a preamplification plate. Fluidigm's 96.96 Dynamic ArrayTM (Fluidigm, Amsterdam, the Netherlands) technology was used for gene expression analyses by quantitative reverse transcription polymerase chain reaction (qRT-PCR, performed by Quintiles/Expression Analysis, Durham, NC)89. Standard TaqManTM Assays (Applied Biosystems/ThermoFisher Scientific, Foster City, CA) were used to assess the expression of 93 genes selected based on their selectivity and sensitivity to important hepatic receptors known to be modulated by environmental chemicals; importance in human hepatocyte functionality; and hepatotoxicity. […]

Row | SMILES | outcome | AC50
1 | Cc1ccccc1[N+](=O)[O-] | inactive | –
2 | O=NN(c1ccccc1)c1ccccc1 | inactive | –
3 | CC(C)C(=O)OCC(C)(C)C(OC(=O)C(C)C)C(C)C (stereo not given) | inactive | –
4 | CCCCCCCCCc1ccc(O)cc1 | inactive | –
5 | O=C(NC(=O)c1c(F)cccc1F)Nc1cc(Cl)c(OC(F)(F)C(F)F)c(Cl)c1 | inactive | –
6 | CCOP(=S)(OCC)SCSC(C)(C)C | inactive | –
7 | Clc1ccc(C(c2ccccc2Cl)C(Cl)(Cl)Cl)cc1 (stereo not given) | – | 16.9 µM (active)
8 | CCOC(=O)C(O)(c1ccc(Cl)cc1)c1ccc(Cl)cc1 | – | 73 µM (active)
9 | CCC(C)(CC)c1cc(NC(=O)c2c(OC)cccc2OC)on1 | – | 1.15 µM (active)
10 | O=C(NC(=O)c1cc(F)c(F)cc1Cl)Nc1cc(F)ccc1N1CCC(C(=O)O)CC1 | – | 21 µM (active)
11 | CCC(C)c1cc([N+](=O)[O-])cc([N+](=O)[O-])c1O (stereo not given) | – | 1.39 µM (active)
12 | ClC1=C(Cl)[C@]2(Cl)[C@@H]3[C@@H]4C[C@@H]([C@H]5O[C@@H]45)[C@@H]3[C@@]1(Cl)C2(Cl)Cl | – | 0.0325 µM (active)
13 | CCC(=O)O[C@H]1CC[C@H]2[C@@H]3CCC4=CC(=O)CC[C@]4(C)[C@H]3CC[C@]12C | inactive | –
14 | Nc1ccc(-c2ccc(N)cc2)cc1 | – | 0.0737 µM (active)
15 | NS(=O)(=O)C(F)(F)C(F)(F)C(F)(F)C(F)(F)C(F)(F)C(F)(F)C(F)(F)C(F)(F)F | – | 9.25 µM (active)
16 | CC(c1ccc(O)cc1)(c1ccc(O)cc1)c1ccc(O)cc1 | – | 72.9 µM (active)
17 | O=C(N[C@H]1CN2CCC1CC2)c1cc2ccoc2cn1 | inactive | –
18 | C=CC(N)=O | inactive | –
19 | C=CC(=O)NCNC(=O)C=C | inactive | –
20 | Cc1cc2c3c(c1)C(c1ccccc1)=N[C@@H](NC(=O)c1ccncc1)C(=O)N3CC2 | – | 5.26 µM (active)

Row | SMILES | outcome | AC50
21 | ClC1=C(Cl)[C@]2(Cl)[C@@H]3[C@H]4C[C@H]([C@@H]5O[C@H]45)[C@@H]3[C@@]1(Cl)C2(Cl)Cl | inactive | –
22 | O=S(=O)(O)C(F)(F)C(F)(F)C(F)(F)C(F)(F)C(F)(F)C(F)(F)F | inactive | –
23 | CN(C)c1nc(=O)n(C2CCCCC2)c(=O)n1C | inactive | –
24 | CC(C)(O)C(=O)Nc1ccc([N+](=O)[O-])c(C(F)(F)F)c1 | inactive | –
25 | Clc1ccc(Cl)cc1 | inactive | –
26 | ClC(Cl)=C(c1ccc(Cl)cc1)c1ccc(Cl)cc1 | – | 23.2 µM (active)
27 | CC1=C2C[C@H]3[C@@H](CC=C4C[C@@H](O)CC[C@@]43C)[C@@H]2CC[C@]12O[C@@H]1C[C@H](C)CN[C@H]1[C@H]2C | inactive | –
28 | c1cc2ccc3cccc4ccc(c1)c2c34 | inactive | –
29 | CCSC(=O)N(CC)C1CCCCC1 | inactive | –
30 | CO/C=C(/C(=O)OC)c1ccccc1COc1cccc(C(F)(F)F)n1 | inactive | –
31 | CCCCCCCCCC[N+](C)(C)CCCCCCCCCC | inactive | –
32 | C[C@]12CCC(=O)C=C1CC[C@@H]1[C@@H]2CC[C@@]2(C)[C@H]1CC[C@]2(C)O | – | 5.73 µM (active)
33 | CN(C)CCO | inactive | –
34 | Oc1ccc(Cl)cc1Cl | inactive | –
35 | COc1ccc(O)c(C(C)(C)C)c1 | inactive | –
36 | N#Cc1ccc(N(CC(N)=O)CC(F)(F)F)cc1C(F)(F)F | – | 9.92 µM (active)
37 | ClC1=C(Cl)[C@]2(Cl)[C@@H]3[C@@H](Cl)[C@H]4O[C@H]4[C@@H]3C1(Cl)C2(Cl)Cl | – | 6.62 µM (active)
38 | Cc1ccccc1O | inactive | –
39 | CCCN(CCC)N=O | inactive | –
40 | Clc1ccc(C(Cl)(Cl)Cl)cc1 | inactive | –
